Test results taken from PubChem BioAssay (NCI).
“And” between values parts separate entries of the source, which are not always exact repeats. Equal entries are not always repeated. This is part of a sample that, as a whole, favours compounds with a hit. Of some 83,000 tested, about 20% had one in any assay.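 Single-dose data. Exposure time 48 hours. Values below 10 considered active.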 The source made the active and inactive calls.

How the values were obtained:
Assay in all cases: NCI-60 one-dose screen, 48 h (100 = growth as untreated, 0 = no growth, -100 = all killed)
NCI-H23 lung = test system: NCI-H23 lung
NCI-H226 lung = test system: NCI-H226 lung
NCI-H322M lung = test system: NCI-H322M lung
HOP-62 NSCLC = test system: HOP-62 NSCLC
NCI-H460 lung = test system: NCI-H460 lung
HOP-92 NSCLC = test system: HOP-92 NSCLC
NCI-H522 lung = test system: NCI-H522 lung
A549/ATCC NSCLC = test system: A549/ATCC NSCLC
786-0 renal = test system: 786-0 renal
COLO 205 colon = test system: COLO 205 colon
DU-145 prostate = test system: DU-145 prostate
K-562 leukemia = test system: K-562 leukemia
MALME-3M melanoma = test system: MALME-3M melanoma
MDA-MB-231 breast = test system: MDA-MB-231 breast
RXF 393 renal = test system: RXF 393 renal
SF-268 CNS = test system: SF-268 CNS
SF-295 CNS = test system: SF-295 CNS
SF-539 CNS = test system: SF-539 CNS
UACC-257 melanoma = test system: UACC-257 melanoma
M14 melanoma = conditions: 10 µM

Measured: growth

CC/C(=C(\c1ccccc1)c1ccc(OCCN(C)C)cc1)c1ccccc1
inactive: NCI-H23 lung; 10 µM 60.3% | NCI-H226 lung; 10 µM 92.5% | NCI-H226 lung; 12.5 µM 51.3% | NCI-H322M lung; 10 µM 76% | NCI-H322M lung; 12.5 µM 11.7% | HOP-62 NSCLC; 10 µM 43.1% | NCI-H522 lung; 10 µM 46.6% | A549/ATCC NSCLC; 10 µM 49.8% | DU-145 prostate; 10 µM 65.4% | MDA-MB-231 breast; 10 µM 45.2% | SF-268 CNS; 10 µM 56.7% | SF-268 CNS; 12.5 µM 32.4% | SF-295 CNS; 10 µM 40.2%
active: NCI-H23 lung; 12.5 µM -47.7% | HOP-62 NSCLC; 12.5 µM -91.2% | NCI-H460 lung; 10 µM 2.39% | NCI-H460 lung; 12.5 µM -66.8% | HOP-92 NSCLC; 12.5 µM 9.65% | NCI-H522 lung; 12.5 µM -46.4% | A549/ATCC NSCLC; 12.5 µM -44.9% | 786-0 renal; 10 µM -41% | 786-0 renal; 12.5 µM -95.2% | COLO 205 colon; 10 µM -89% | COLO 205 colon; 12.5 µM -71.9% | DU-145 prostate; 12.5 µM 9.12% | K-562 leukemia; 10 µM 0.0322% | K-562 leukemia; 12.5 µM -38.6% | MALME-3M melanoma; 10 µM -67.5% | MALME-3M melanoma; 12.5 µM -95.7% | MDA-MB-231 breast; 12.5 µM -26.4% | RXF 393 renal; 10 µM -22.4% | RXF 393 renal; 12.5 µM -56.8% | SF-295 CNS; 12.5 µM -68% | SF-539 CNS; 12.5 µM -95.2% | UACC-257 melanoma; 10 µM -64.3% | UACC-257 melanoma; 12.5 µM -34.3% | M14 melanoma -75%

CC[C@@]1(O)C(=O)OCc2c1cc1n(c2=O)Cc2cc3c(CN(C)C)c(O)ccc3nc2-1
inactive: MDA-MB-231 breast; 10 µM 35.9% and 47.6%
-63.5% (active) and 11.3% (inactive): RXF 393 renal; 10 µM
active: NCI-H23 lung; 10 µM -15.6% and 1.45% | NCI-H226 lung; 10 µM -48.3% and -34.1% | NCI-H322M lung; 10 µM 3.52% and -20.1% | HOP-62 NSCLC; 10 µM -7.57% and -9.48% | NCI-H460 lung; 10 µM 2.05% and -6.71% | NCI-H522 lung; 10 µM -57% | A549/ATCC NSCLC; 10 µM -30.7% and 4.5% | 786-0 renal; 10 µM 5.59% and -13.2% | COLO 205 colon; 10 µM 9.58% | DU-145 prostate; 10 µM -18% | K-562 leukemia; 10 µM -22.7% | MALME-3M melanoma; 10 µM -11% and -39.7% | SF-295 CNS; 10 µM -31.3% and -15% | SF-539 CNS; 10 µM -19% and -42.7% | UACC-257 melanoma; 10 µM -57.9% and 5.98% | M14 melanoma -7.26% and -31.9%
6.03% (active) and 13.3% (inactive): SF-268 CNS; 10 µM

CN(Cc1cnc2nc(N)nc(N)c2n1)c1ccc(C(=O)N[C@@H](CCC(=O)O)C(=O)O)cc1
inactive: NCI-H23 lung; 2.5 µM 20.9% | NCI-H23 lung; 10 µM 31.7% | NCI-H226 lung; 2.5 µM 39.6% | NCI-H226 lung; 10 µM 35.1% | NCI-H322M lung; 2.5 µM 53.6% | NCI-H322M lung; 10 µM 52.6% | HOP-62 NSCLC; 2.5 µM 30.6% | HOP-62 NSCLC; 10 µM 32.1% | NCI-H460 lung; 2.5 µM 23.5% | NCI-H460 lung; 10 µM 20.7% | HOP-92 NSCLC; 2.5 µM 32.6% | HOP-92 NSCLC; 10 µM 25.1% | NCI-H522 lung; 2.5 µM 47% | NCI-H522 lung; 10 µM 35.3% | A549/ATCC NSCLC; 2.5 µM 31% | A549/ATCC NSCLC; 10 µM 22.8% | 786-0 renal; 2.5 µM 11.7% | 786-0 renal; 10 µM 12.3% | COLO 205 colon; 2.5 µM 50.5% | COLO 205 colon; 10 µM 44.1% | DU-145 prostate; 2.5 µM 31.8% | DU-145 prostate; 10 µM 39.6% | K-562 leukemia; 2.5 µM 23.8% | K-562 leukemia; 10 µM 23.3% | MALME-3M melanoma; 2.5 µM 61.6% | MALME-3M melanoma; 10 µM 62% | MDA-MB-231 breast; 2.5 µM 71.1% | MDA-MB-231 breast; 10 µM 59.9% | RXF 393 renal; 2.5 µM 18.7% | RXF 393 renal; 10 µM 13% | SF-268 CNS; 2.5 µM 36.8% | SF-268 CNS; 10 µM 25.1% | SF-295 CNS; 2.5 µM 18.4% | SF-295 CNS; 10 µM 19.7% | UACC-257 melanoma; 10 µM 12%
active: SF-539 CNS; 2.5 µM -3.25% | SF-539 CNS; 10 µM -0.266% | UACC-257 melanoma; 2.5 µM 9.31%

COc1ccc2sc3cccc(NCCN(C)C)c3c(=O)c2c1
60% (inactive) and 1.78% (active): 786-0 renal; 10 µM
59.7% (inactive) and -15.9% (active): RXF 393 renal; 10 µM
59.1% (inactive) and -84.9% (active): M14 melanoma
25% (inactive) and -23.4% (active): A549/ATCC NSCLC; 10 µM
18.6% (inactive) and -90.3% (active): MALME-3M melanoma; 10 µM
49.8% (inactive) and -8.1% (active): SF-539 CNS; 10 µM
48.4% (inactive) and -70.3% (active): HOP-62 NSCLC; 10 µM
17.2% (inactive) and -40.4% (active): K-562 leukemia; 10 µM
21.5% (inactive) and -76.7% (active): NCI-H460 lung; 10 µM
active: NCI-H522 lung; 10 µM -20.9% | COLO 205 colon; 10 µM -17.3% and -81.8% | SF-295 CNS; 10 µM -16.7% and -31.7% | UACC-257 melanoma; 10 µM -83.3%
42.1% (inactive) and -72.9% (active): MDA-MB-231 breast; 10 µM
24.9% (inactive) and -9.03% (active): HOP-92 NSCLC; 10 µM
inactive: NCI-H23 lung; 10 µM 60.9% and 19.2% | NCI-H226 lung; 10 µM 59.2% and 13.7% | NCI-H322M lung; 10 µM 41.2% and 12.5% | DU-145 prostate; 10 µM 53.6% and 14.8% | SF-268 CNS; 10 µM 42.9% and 12.4%
